Source: PubChem BioAssay (NCATS)
Results filed as inconclusive are left out. Values without a mark were called inactive. Active and inactive are the calls of the source. Calls come from the whole dose curve; as a rule, active = well fitted cell-killing curve with a large enough effect; inconclusive = small, poorly fitted or top-dose-only effect; inactive = flat fitted curve, though single readings scatter. Numbered stars: 1 amine (or outer) side, 2 acyl side, 3 side chain; on linkers, the order of the positions; unused ones are H or OH. Bridge positions count the residues as written; N and C are the ends. Square brackets hold non-standard residues; d marks the D form. Peptide text beside a SMILES is read from it. I, II: the chains in the order shown. Actinocin(9to1) = Cc1c2oc3c(C)ccc(C(=O)[*:1])c3nc-2c(C(=O)[*:2])c(N)c1=O; NMeV = CN[C@H](C(=O)O)C(C)C; Sar = CNCC(=O)O

Experiment: qHTS of pediatric cancer cell lines to identify multiple opportunities for drug repurposing: Confirmatory screen for BT-12 cells (AID 1347112); note: nearly all actives have a fitted effect of over 55% in size
Conditions: BT-12 rhabdoid tumor cells, viability; series mostly up to 45.9 µM; activity change, negative = cytotoxic: at the top concentration
Excerpt: Drug repurposing or repositioning has been offered as a strategy for drug development in oncology programs. This approach has special potential for childhood cancers and other rare or orphan diseases, where the expected return on new drug development has been a disincentive to pharmaceuticals.
In this project we exploit the poly-pharmacology of drugs to discover new indications via phenotypic screening of a panel of 19 well-characterized cell lines derived from solid tumors seen in children and adolescents. The goal is to identify approved drugs with previously unrecognized anticancer properties that has the potential to reveal new mechanisms and biological processes involved in carcinogenesis or drug resistance. We employed a titration-based paradigm (quantitative high-throughput screening or qHTS), where all compounds were tested at multiple concentrations for their effect on cell viability. Concentration-response curves (CRCs) were derived directly from the primary screen, and both potency and efficacy values were used to identify compounds with robust bioactivity profiles. We screened the NIH Chemical Genomics Center (NCGC) Pharmaceutical Collection (NPC) and Mechanism Interrogation Plate (MIPE) small molecule collections of approved and investigational compounds against these cell lines; and measured metabolically active cells after 48 hours of compound treatment as a proxy for cell viability.
Assay Submitter: Nathalia J. Martinez, National Center for Advancing Translational Sciences, National Institutes of Health, Rockville, MD, USA; email: natalia.martinez@nih.gov
[1] Shen, M et al. Quantitative high-throughput phenotypic screening of pediatric cancer cell lines identifies multiple opportunities for drug repurposing. Oncotarget 2017 Dec 19;9(4):4758-4772. PMID 29435139.
The cells were obtained from University of North Carolina (UNC), Pediatric Preclinical Testing Program (PPT), and Coriell Institute (CI).
qHTS cell viability assay:
Cells were assayed in growth media at a density of 500-1,000 cells/well. Five microliters of cells were dispensed into 1,536-well, white, solid-bottom, TC-treated plates (Greiner Bio One) using a multidrop dispenser and incubated at 37 degrees C, 5% CO2, under a humidified atmosphere for 5 hours. Twenty-three nanoliters of compounds and controls (neutral control DMSO or positive control bortezomib at final concentration of 2.3 µM) were subsequently transferred by Kalypsys pintool. For primary screens, the MIPE collection was tested at 11-point dilutions (final concentrations range from 0.78 nM to 46 µM) and the NPC collection at 8-point dilutions (final concentrations range from 0.59 nM to 46 µM). Compounds tested in follow-up screens were assayed at 11-point dilutions. Cells were incubated for 48 hours, followed by addition of 3 µL of CellTiter-Glo (Promega). After a 15 min incubation at room temperature, samples were analyzed for luminescence intensity using a ViewLux High-throughput CCD imager equipped with clear filters.
% is set by controls: 0 for no effect and ±100 for the full control effect; potency is the fitted concentration of half-maximal effect.

Compound	Potency	activity change, negative = cytotoxic
OC[C@H]1O[C@@H](n2cnc3c(=S)nc[nH]c32)[C@H](O)[C@@H]1O	14.7 µM (active)	
CC(=O)OCC(=O)[C@@]12OC(C)(C)O[C@@H]1C[C@H]1[C@@H]3C[C@H](F)C4=CC(=O)C=C[C@]4(C)[C@@]3(F)[C@@H](O)C[C@@]12C		-17.3%
C[C@@H]1C[C@H]2[C@@H]3CCC4=CC(=O)C=C[C@]4(C)[C@@]3(F)[C@@H](O)C[C@]2(C)[C@H]1C(=O)CO		-10.2%
CC(C)(C(=O)c1cccnc1)c1cccnc1		15.1%
COc1c(C)c2c(c(O)c1C/C=C(\C)CCC(=O)O)C(=O)OC2	4.65 µM (active)	
CC1(C)O[C@@H]2C[C@H]3[C@@H]4C[C@H](F)C5=CC(=O)CC[C@]5(C)[C@H]4[C@@H](O)C[C@]3(C)[C@]2(C(=O)CO)O1		15.4%
CC(=O)OCC(=O)[C@@]1(OC(C)=O)[C@@H](C)C[C@H]2[C@@H]3C[C@H](F)C4=CC(=O)C=C[C@]4(C)[C@@]3(F)[C@@H](O)C[C@@]21C		-8.5%
C[C@]12C=CC(=O)C=C1CC[C@@H]1[C@@H]2[C@@H](O)C[C@@]2(C)[C@H]1CC[C@]2(O)C(=O)CO		19.6%
COc1cc(C=C2CCC/C(=C\c3ccc(O)c(OC)c3)C2=O)ccc1O	18.5 µM (active)	
CC1(C)O[C@@H]2C[C@H]3[C@@H]4CCC5=CC(=O)CC[C@]5(C)[C@@]4(F)[C@@H](O)C[C@]3(C)[C@]2(C(=O)CCl)O1		-0.226%
NC(=O)CC[C@@H]1NC(=O)[C@H](Cc2ccccc2)NC(=O)[C@H](Cc2ccc(O)cc2)NC(=O)CCSSC[C@@H](C(=O)N2CCC[C@H]2C(=O)N[C@@H](CCCN=C(N)N)C(=O)NCC(N)=O)NC(=O)[C@H](CC(N)=O)NC1=O		-0.313%
CCCCC(CC)CN=C(N)NC(N)=NCCCCCCN=C(N)NC(N)=NCC(CC)CCCC (centres undefined)	5.22 µM (active)	
C[n+]1c2cc(N)ccc2cc2ccc(N)cc21 (tested in a mixture with another compound)	0.928 µM (active)	
C[C@]12C=CC(=O)C=C1[C@@H](F)C[C@@H]1[C@@H]2[C@@H](O)C[C@@]2(C)[C@H]1CC[C@]2(O)C(=O)CO		-6.31%
CCOc1ccc2nc3cc(N)ccc3c(N)c2c1	16.5 µM (active)	
CCCC(=O)O[C@]1(C(=O)CO)CC[C@H]2[C@@H]3CCC4=CC(=O)CC[C@]4(C)[C@H]3[C@@H](O)C[C@@]21C		-7.71%
CC(=O)[C@H]1CC[C@H]2[C@@H]3C[C@H](C)C4=CC(=O)CC[C@]4(C)[C@H]3[C@@H](O)C[C@]12C		-7.82%
O=C(CCCN1CCC(O)(c2ccc(Br)cc2)CC1)c1ccc(F)cc1		-16.6%
NC(CO)(CO)CO		1.99%
CN(C)/N=N/c1nc[nH]c1C(N)=O		-2.35%
CN(C)C(=S)SC(=S)N(C)C	4.65 µM (active)	
CC(=O)OCC(=O)[C@@]1(O)CC[C@H]2[C@@H]3CCC4=CC(=O)C=C[C@]4(C)[C@H]3[C@@H](O)C[C@@]21C		-4.18%
CCC(C(=O)OCCN(CC)CC)c1ccccc1 (centres undefined)		-9.3%
CC(=O)Oc1ccc2c(c1)CC[C@@H]1[C@@H]2CC[C@]2(C)[C@@H](O)CC[C@@H]12		2.23%
Cc1c2oc3c(C)ccc(C(=O)N[C@@H]4C(=O)N[C@H](C(C)C)C(=O)N5CCC[C@H]5C(=O)N(C)CC(=O)N(C)[C@@H](C(C)C)C(=O)O[C@@H]4C)c3nc-2c(C(=O)N[C@@H]2C(=O)N[C@H](C(C)C)C(=O)N3CCC[C@H]3C(=O)N(C)CC(=O)N(C)[C@@H](C(C)C)C(=O)O[C@@H]2C)c(N)c1=O (I: T[dV]P[Sar][NMeV] / II: T[dV]P[Sar][NMeV]; ester I:1-I:C, II:1-II:C; linker I:N-II:N via Actinocin(9to1))	0.0208 µM (active)	
CC(=O)Oc1ccc(C(c2ccc(OC(C)=O)cc2)c2ccccn2)cc1		-15.2%
CCCCCCC[N+](CC)(CC)CCCCc1ccc(Cl)cc1	8.27 µM (active)	
COc1cccc2c1C(=O)c1c(O)c3c(c(O)c1C2=O)C[C@@](O)(C(=O)CO)C[C@@H]3O[C@H]1C[C@H](N)[C@H](O)[C@H](C)O1	4.65 µM (active)	
C[C@H]1C[C@H]2[C@@H]3CCC4=CC(=O)C=C[C@]4(C)[C@@]3(Cl)[C@@H](O)C[C@]2(C)[C@@]1(O)C(=O)CO		-10.9%
